Only some compounds are listed: those with a hit (about 1.4% of all), similar ones and a draw of the others.
Polio RdRp inh = inhibitors of poliovirus RNA polymerase binding and polymerization; 150,000 tested, 0.66% active; P03300; % elongation, % (compound at 16.7 µg/mL); poliovirus polymerase elongation, fluorescence polarization; stronger effect = lower value; in the data active means % elongation below about 90%
Mtb MbtI inh = blocks the Mycobacterium tuberculosis siderophore enzyme MbtI. P9WFX0. purified MbtI enzyme, fluorescence intensity read-out. inhibition, % (no concentration beside the values). 100,000 tested, 0.89% active; in the data active means inhibition mostly above about 56%, no sharp cut-off; inactive means mostly below about 77%
Target sequence (P9WFX0 whole entry, looked up): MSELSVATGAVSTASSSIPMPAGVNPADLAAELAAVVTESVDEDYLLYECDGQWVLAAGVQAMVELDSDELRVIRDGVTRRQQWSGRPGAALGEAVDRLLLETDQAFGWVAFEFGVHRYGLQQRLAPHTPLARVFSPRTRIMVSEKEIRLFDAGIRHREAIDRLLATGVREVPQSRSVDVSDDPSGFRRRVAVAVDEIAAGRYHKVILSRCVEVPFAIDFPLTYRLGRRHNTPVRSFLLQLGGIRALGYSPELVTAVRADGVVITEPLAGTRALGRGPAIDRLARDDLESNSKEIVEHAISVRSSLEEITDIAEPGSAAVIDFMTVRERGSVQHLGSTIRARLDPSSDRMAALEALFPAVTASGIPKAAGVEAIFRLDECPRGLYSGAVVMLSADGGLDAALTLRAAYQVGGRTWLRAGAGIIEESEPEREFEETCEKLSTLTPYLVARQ
Mtb MenB inh = blocks the Mycobacterium tuberculosis MenB enzyme; 100,000 tested, 0.43% active; inhibition, % (concentration not given with the values); MenB enzyme assay, absorbance read-out; in the data active means inhibition above about 21%, passing the limit was not always enough
* marks the source's active call; other numbers are inactive results; x = no result given.

SMILES	Polio RdRp inh	Mtb MbtI inh	Mtb MenB inh
O=C(c1ccc(CS(=O)c2ccccc2)o1)N1CCN(c2ccccc2F)CC1 (centres undefined)	100	3	5
O=C(CN1CCCCCCC1)Nc1ccc2c(c1)OCO2	103	-8	6
CCCCCCCc1c(O)nc(SCCN2CCOCC2)n(-c2ccccc2)c1=O	103	7	10
CCCCN(CC)CCCNC(=O)c1cc2c(-c3ccc(OC)c(OC)c3)nn(C)c2s1	80*	x	x
C=CCn1c(C)cc(C(=O)CN2C(=O)NC(CCSC)C2=O)c1C (centres undefined)	105	15	-40
S=C(NCCc1ccccc1)NNc1nc2ccccc2o1	37*	32	9
C=C1N(c2ccccc2C)C(=O)OC1(C)C	102	-6	-5
COC(=O)c1nnn(-c2nonc2N)c1CSC#N	102	74*	5
Cc1cc(C)c(NC(=O)CSc2nc(=O)n(Cc3ccco3)c3c2CCC3)c(C)c1	108	x	x
CCCN=C1NN=C(c2cc(C)n(Cc3ccc4c(c3)OCO4)c2C)CS1	108	-1	-9
Cn1cccc1/C=C/C(=O)O	76*	11	-21
Cn1c(=O)sn(-c2ccccc2)c1=O	96	100*	3
O=C(Nc1ccc2[nH]c(=O)[nH]c2c1)NC1CCCCC1	90*	3	21
Cc1ccccc1N1C(=O)NC(=O)/C(=C\C=C\c2ccco2)C1=O	104	66*	-129
O=C(NC1CCCCCC1)C1=CN2CCS(=O)(=O)N=C2C=C1	102	108	-8
N#CCc1nc(-c2cccc(Cl)c2)n[nH]1	101	74*	12
COc1cccc(C(N)=O)c1O	102	-79	-9
CCc1ccc(C(=O)CSc2cccc[n+]2[O-])cc1	104	46	x
COc1ccc2c(c1)nc(SCC(=O)C(C)(C)C)n2C	98	53*	0
O=C(c1cccs1)c1cn(CC(=O)N2CCCCCC2)c2ccccc12	102	-7	-27
O=C(/C=C/S(=O)(=O)c1ccc(Cl)cc1)c1ccc(F)cc1	98	98*	9
Cn1ncc(S(=O)(=O)Cc2ccccc2)c(Cl)c1=O	98	90*	4
Cc1noc(C)c1CSCC(=O)N1CC(C)SC1=Nc1ccc(Cl)cc1 (centres undefined)	104	-10	-6
N#Cc1ccccc1COC(=O)c1cc[n+]([O-])cc1	105	0	3
O=C(Nc1nc(-c2cccs2)cs1)c1cc(Cl)sc1Cl	99	73	-28
SMILES	Polio RdRp inh	Mtb MbtI inh	Mtb MenB inh
O=c1[nH]c(=S)[nH]c(C(F)(F)F)c1Cc1ccc(Cl)c(Cl)c1	103	-9	1
CCOC(=O)c1[nH]c(CSc2nnc3ccccn23)c(C(=O)OCC)c1C	102	-2	-9
C/C(=N\NC(=Nc1ccccc1)c1ccccn1)c1ccccn1	99	65*	-79
CC(Sc1nc2ccccc2n1C)C(=O)Nc1ncc(Cl)cc1Cl (centres undefined)	102	-11	-23
Nc1nc2cc(S(=O)(=O)N3CCOCC3)ccc2o1	x	25	2
Cc1ccc(C(=O)C2CCN(C(=O)Cc3ccccc3)CC2)cc1	100	-4	-5
CCOC(=O)CCSc1n[nH]c(=S)s1	103	85*	-22
CCN1CCCc2cc(O)ccc21	x	98*	x
C/C(=N\NC(=O)c1nc(Cl)c(Cl)c(N)c1Cl)c1cc(O)ccc1O	105	56*	-19
COc1ccc(C(=O)Nc2nc3c(s2)Cc2cc(OC)ccc2-3)cc1	67*	x	x
CCOCc1cn(CC(=O)c2ccc(OC(C)=O)c(OC(C)=O)c2)c(C)nc1=N	104	-4	18
Cc1cc2ncn(CCOc3ccccc3C)c2cc1C	103	8	-37
C=CCNC(=O)C1C(=O)Nc2nc3ccccc3nc21 (centres undefined)	101	-1	x
O=C1c2ccccc2C(=O)c2c1oc1c3c(ccc21)OCN(CCCn1ccnc1)C3	84*	8	-2
CC(=O)N(c1ccc(C)cc1)C1(C(=O)NC2CCCC2)CCCCC1	x	-3	x
S=c1sc2ccccc2n1CN1CCN(c2ccccn2)CC1	99	145	-30
COc1ccccc1/C=C1\C(=O)NC(=O)N(C2CCCC2)C1=O	105	11	-58
COc1cc(OC)cc(C(=O)N2CCC(C(=O)NCCc3ccccc3)CC2)c1	102	3	48*
C[C@]12CC[C@@H]3c4ccc(O)cc4CC[C@H]3[C@@H]1C[C@@H](O)[C@@H]2O	101	-9	-1
C=CCN1C(=O)NC(NC(=O)c2ccccc2)(C(F)(F)F)C1=O (centres undefined)	100	-26	-6
C=CCN(CC=C)Cc1c(O)ccc2oc(C)c(C(=O)Nc3ccccc3C)c12	104	17	-2
O=C(NC1CC1)c1nc(-c2ccccc2)no1	101	-3	1
COCCn1c(C)cc(/C=N/n2c(-c3ccccc3C)n[nH]c2=S)c1C	82*	96*	-37
CC(C)NC(=O)C1CN(S(=O)(=O)c2ccccc2)CCN1S(=O)(=O)c1ccccc1 (centres undefined)	113	x	1
OCCNCCSc1nnc(-c2cccs2)o1	97	21	-36
CC(C)(CO)C(O)C(=O)NN (centres undefined)	99	-3	-10
c1csc(C2=Nn3c(Cn4nnc5ccccc54)nnc3SC2)c1	93	51	-19
